# From PubChem BioAssay AID1569 (National Center for Advancing Translational Sciences (NCATS), 2009)
# Results filed as inconclusive are left out. Unmarked numbers belong to inactive results. Activity calls are given as the source filed them. The call rests on the fitted dose curve; in most records, active means well fitted inhibition curve with a large enough effect; inconclusive means small, poorly fitted or top-dose-only effect, or effect the other way, or another doubt; inactive means no such curve, though single readings can be large or run the other way.
# Assay: Confirmation Concentration-Response Assay for lipid storage modulators; further: nearly all actives have a fitted effect of over 80% in size;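 on activity change, negative = inhibition: -100% = full block of lipid deposition by 20 µM Triacsin C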
# Details: Drosophila S3 cells, lipid droplet BODIPY/CellTracker ratio, 18-24 h; series mostly up to 46.1 µM; activity change, negative = inhibition: at the top concentration
# Method in brief: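 Cells at 5,000/well received compound as a titration plus oleic acid (added as 400 uM solution) and were incubated 18–24 h at 24 °C. BODIPY 493/503 lipid signal and CellTracker Red cell count were read by 488-nm laser-scanning cytometry. Activity was normalised to 20 uM Triacsin C.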
# Potency means the concentration at half of the fitted maximal effect.
SMILES,"activity change, negative = inhibition",Potency
Cc1cc(C(=O)O[C@H]2[C@H](Cc3ccccc3)NS(=O)(=O)[C@H]3C[C@@H]4C=C[C@]23O4)ccc1[N+](=O)[O-],-10.7%,
CCOc1ccc(CCNC(=O)c2cc3sccc3n2C)cc1OCC,,0.705 µM (active)
O=C(CCC1CCCN(C(=O)c2ccc3c(c2)OCCO3)C1)NCc1ccccc1F (stereo unspecified),,2.23 µM (active)
COCCN(C(=O)c1ccccc1F)c1nnc(-c2ccc(OC)cc2)s1,,25 µM (active)
CC(C)N1CCc2c(sc(NC(=O)c3ccc(S(=O)(=O)N4CCCCC4C)cc3)c2C(N)=O)C1 (stereo unspecified),-14.3%,
Cc1sc2ncnc(NCC3COc4ccccc4O3)c2c1C (stereo unspecified),,1.99 µM (active)
COC(=O)c1cc(C)sc1NC(=O)C1CC(=O)NN1Cc1ccccc1 (stereo unspecified),,1.41 µM (active)
COc1ccc(CCNC(=O)COc2cc(O)c3c(c2)OC(C)(C)CC3=O)cc1OC,2%,
CCN(CC)S(=O)(=O)c1cccc(NC(=O)CNc2cccc(S(=O)(=O)N3CCCC3)c2)c1,,1.99 µM (active)
Cc1ccccc1C(=O)N1CCC(C(=O)Nc2ccc(S(=O)(=O)N3CCCCC3)cc2)CC1,-14.9%,
CCOc1ccc2nc(NC(=O)CSc3nc(SC)ns3)sc2c1,,4.45 µM (active)
Cn1nc(CC(=O)Nc2ccc(N3CCN(C(=O)OC(C)(C)C)CC3)cc2)c2ccccc2c1=O,,1.77 µM (active)
CNc1cccc2c1C(=O)c1ccccc1C2=O,,6.28 µM (active)
CCCCCCCCCC[n+]1cccc2c3ccccc3ccc21,,1.77 µM (active)
CCOC(=O)C1CCN(C(=O)C2(NC(=O)Nc3cccc(F)c3)CCCCC2)CC1,,3.97 µM (active)
CSCC(=O)NC1CCCc2c1cnn2-c1cc(F)cc(F)c1 (stereo unspecified),,2.5 µM (active)
CCc1ccc(CN(C)C(=O)c2ccc3c(=O)n4c(nc3c2)CCC4)cc1,5.52%,
CCOc1ccc(CCNC(=O)COC(=O)c2ccc3c(c2)OCCO3)cc1OCC,,1.41 µM (active)

SMILES,"activity change, negative = inhibition",Potency
COc1ccc(-c2nc(C)ncc2N=Nc2ccccc2)cc1,,25 µM (active)
CCOC(=O)c1cc2c(ccn2-c2ccc(F)cc2)n1CC(=O)NC(C)(C)C,,1.41 µM (active)
COc1ccc(CCNC(=O)Cn2cnc3c(cnn3-c3ccccc3Cl)c2=O)cc1OC,-8%,
CCC1CCCCN1C(=O)c1cc(COc2ccc3ncccc3c2)on1 (stereo unspecified),,4.34 µM (active)
CCOC(=O)c1cc2c(ccn2-c2ccc(F)cc2)n1CC(=O)N(CC)CC,,2.17 µM (active)
CCOc1ccc(CCNC(=O)COC(=O)/C=C/c2ccccc2)cc1OCC,,3.53 µM (active)
COc1ccc(CCNC(=O)c2ccccc2-c2ccccc2C(=O)O)cc1OC,17.3%,
CCN(CC)S(=O)(=O)c1cc(NC(=O)CNc2cccc(S(=O)(=O)N3CCOCC3)c2)ccc1C,,2.81 µM (active)
CCC(C)N1C(=O)c2ccccc2C1C(=O)NC1CCCCCC1 (stereo unspecified),,1.99 µM (active)
CCOc1ccc(CCNC(=O)COC(=O)CSc2ccccc2C)cc1OCC,22.7%,
Cc1ccc(-n2ncc3c2CCCC3NC(=O)c2cnccn2)cc1C (stereo unspecified),,0.141 µM (active)
COc1ccc(-c2cnc(SCC(=O)Nc3nc(C(C)(C)C)cs3)n2Cc2ccco2)cc1,,0.705 µM (active)
CN(C1=C(N2CCOCC2)C(=O)c2ccccc2C1=O)c1ccccc1,,6.28 µM (active)
COc1ccc(NC(=O)NC2(C(=O)N3CCN4CCCC4C3)CCCCC2)cc1 (stereo unspecified),10.5%,
CC1CCCN(C2=C(NS(=O)(=O)c3ccc(Br)cc3)C(=O)c3ccccc3C2=O)C1 (stereo unspecified),,2.5 µM (active)
COc1cccc2cc(-c3nnc(SCC(=O)Nc4nc(C)cs4)n3C)oc12,,1.99 µM (active)
CCOc1ccc(CCNC(=O)CN2CCN(Cc3ccccc3C)C2=O)cc1OCC,-49.3%,
COc1ccc(NC(=O)NC2(C(=O)N3CCN(C)CC3)CCCCC2)cc1,22.7%,
